Data on 40 compounds can be found in PubChem BioAssay (EPA / NIEHS).

The structures appear in SMILES notation. Activity calls are given as the source filed them. Rule for the calls: active = hit-call score of the fitted dose curve at least 0.9, where 1 is the maximum; inactive = score below 0.9.

Chain of Paired box protein Pax-6 (Homo sapiens) (P26367 whole entry, looked up): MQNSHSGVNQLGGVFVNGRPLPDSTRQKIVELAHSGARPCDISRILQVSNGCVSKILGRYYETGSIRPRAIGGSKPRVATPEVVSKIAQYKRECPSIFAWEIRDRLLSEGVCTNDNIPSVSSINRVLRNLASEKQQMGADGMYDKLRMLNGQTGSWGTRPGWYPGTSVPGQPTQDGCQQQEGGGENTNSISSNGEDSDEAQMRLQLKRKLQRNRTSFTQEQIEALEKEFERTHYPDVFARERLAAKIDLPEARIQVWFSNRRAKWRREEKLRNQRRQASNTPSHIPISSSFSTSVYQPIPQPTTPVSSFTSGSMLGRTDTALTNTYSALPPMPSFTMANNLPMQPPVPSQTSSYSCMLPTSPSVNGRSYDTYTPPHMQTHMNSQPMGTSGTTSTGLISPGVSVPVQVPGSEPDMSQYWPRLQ

The target in the test is Paired box protein Pax-6 (Homo sapiens) (UniProt P26367). The experiment in a line: ATG_Pax6_CIS: Attagene CIS-FACTORIAL HepG2 Assay for human Paired Box 6 (PAX6) (AID 2282956). As to conditions: HepG2 CIS-FACTORIAL PAX6 reporter transcription, RNA readout; actives raise or lower the signal. How it is done:
ATG_CIS is a cell-based, multiplexed-readout assay that uses HepG2, a human liver cell line, with measurements taken at 24 hours after chemical dosing in a 24-well plate.ATG_Pax6_CIS is one of 52 assay component(s) measured or calculated from the ATG_CIS assay. It is designed to make measurements of mRNA induction, a form of inducible reporter, as detected with fluorescence intensity signals by Reverse transcription polymerase chain reaction (RT-PCR) and Capillary electrophoresis technology.Data from the assay component ATG_Pax6_CIS was analyzed into 1 assay endpoint. This assay endpoint, ATG_Pax6_CIS, was analyzed with bidirectional fitting relative to DMSO as the negative control and baseline of activity. Using a type of inducible reporter, measures of mRNA for gain or loss-of-signal activity can be used to understand the reporter gene at the transcription factor-level as they relate to the gene PAX6. Furthermore, this assay endpoint can be referred to as a primary readout, because this assay has produced multiple assay endpoints where this one serves a reporter gene function. To generalize the intended target to other relatable targets, this assay endpoint is annotated to the dna binding intended target family, where the subfamily is paired box protein.
Human liver HepG2 cells are transiently transfected with multiple reporter transcription units (MRTUs) in 6-well plates using FuGene 6 reagent (Roche; 3 ml FuGene/1 mg DNA). The MRTU constructs are regulated by a cis-regulating element (promoter). […] A major difference between the CIS and TRANS system is that in CIS activities of endogenous TFs are measured, whereas the TRANS assay evaluates changes in activities of exogenous, chimeric NR-Gal4 proteins. […] At the end of 24 hour incubation, total RNA was isolated using TriZol reagent (Invitrogen). The isolated RNA is then reverse-transcribed using oligo(dT) primer and Mo-MLV reverse transcriptase (Invitrogen) with DNAse I (Ambion) treatment for 30 min. The one-tenth of the produced cDNA was amplified by PCR using Taq DNA polymerase (Invitrogen) and two reporter sequence-specific primers. The PCR products were fluorescently labeled by primer extension with 6-arboxyfluorescein (6-FAM) 5'-labeled reporter sequence-specific primer (2 min at 95 C, 20 s at 68 C and 10 min at 72 C) and these products were digested with 5U of HpaI (New England Biolabs) for 2h at 37 C. The fragments were purified using Qiaquick PCR columns (Qiagen), analyzed on an ABI 3130xL genetic analyzer (Applied Biosystems) with peak positions identified by using a set of X-rhodamine (ROX)-labeled MapMarker1000 molecular weight standards (BioVentures). The raw capillary electrophoresis data was processed using Attagraph software (Attagene).
For the compound `C[N+](C)(C)CC(=O)[O-]`, the outcome was inactive. Still for that read-out and setting: in the case of `C=CC(=O)OCC(CC)CCCC` (stereo not given) it was “inactive”; in that of `CCOC(=O)C1OC1(C)c1ccccc1` (stereo not given), “inactive”; in that of `CN(C)N`, “inactive”. For the compound `CCOC(=O)COc1ccc(Cl)cc1Cl`, the outcome was inactive. As for `CC(=O)C=Cc1ccccc1`, the half-maximal activity concentration (AC50) was 130 µM (active). In the case of `CC(C)C#N`, the compound was called inactive. In the case of `C[N+](C)(C)CC(=O)O`, the outcome was inactive. Still for that read-out and setting: under `COc1ncc(F)c2nc(S(=O)(=O)Nc3c(F)cccc3F)nn12` stands “inactive”.

Regarding `CCC1CCC(=O)O1` (stereo not given), the result was inactive.

As to `CCCCCc1cc(O)cc(O)c1`, the concentration at half-maximal activity (AC50) is 146 µM (active). `C[N+](C)=CCl`: the compound was called inactive. Same read-out and setting: under `CCCCCCC1CCOC1=O` (stereo not given) stands “inactive”.

`O=C1C(Cl)=C(Cl)C(=O)C(Cl)=C1Cl`: the half-maximal activity concentration (AC50) is 132 µM (active). For `SCc1ccco1`, the call was inactive.

Take `CC1OC(C)OC(C)O1` (stereo not given): the compound was called inactive. `c1ccc2c(c1)CCCC2`: the result was inactive. For `CCC(=O)c1ccc(Cl)cc1`, the call was inactive. Same read-out and setting: in the case of `O=c1[nH]c(Cl)c(Cl)cc1Cl` it was “inactive”; in that of `CCC[N+](=O)[O-]`, “inactive”. As to `CC(C)(c1cc(Cl)c(O)c(Cl)c1)c1cc(Cl)c(O)c(Cl)c1`, the AC50 was 52.3 µM (active). Regarding `Nc1ccccc1C(=O)OCCc1ccccc1`, the result was inactive. For the compound `ClC1=C(Cl)[C@]2(Cl)[C@@H]3[C@@H](Cl)[C@H](Cl)C[C@@H]3[C@@]1(Cl)C2(Cl)Cl`, the call was inactive.

In the case of `S=c1[nH]c2ccccc2[nH]1`, the call was inactive.

As for `CSc1nc(N=[N+]=[N-])nc(NC(C)C)n1`, the compound was called inactive. Same read-out and setting: under `O=P(O)(Oc1ccccc1)Oc1ccccc1` stands “inactive”; under `CN(C)C(=O)C(c1ccccc1)c1ccccc1`, “inactive”. Turning to `O=[N+]([O-])c1cc(C(F)(F)F)c(Cl)c([N+](=O)[O-])c1Cl`, the AC50 is 2.77 µM (active).

For the compound `CCOC(=O)N(C)N=O`, the outcome was inactive. Still for that read-out and setting: under `CCCC=NO` stands “inactive”; under `CNC(=O)Oc1cc(C)c(SC)c(C)c1`, “inactive”. Still for that read-out and setting: in the case of `Clc1ccc(-c2ccccc2)cc1` it was “inactive”. Same read-out and setting: in the case of `[CH3][Sn]([CH3])([Cl])[Cl]` it was “inactive”. With `CCc1cc(C)cc(CC)c1-c1c(OC(=O)C(C)(C)C)n2n(c1=O)CCOCC2`, the call was inactive. On the same count and under the same terms, under `O=C1C=CC(=O)C=C1` stands “inactive”; under `COC(=O)c1ccccc1S(=O)(=O)NC(=O)Nc1nc(C)cc(C)n1`, “inactive”; under `O=[N+]([O-])O`, “inactive”. In the case of `CC(C)(O)C#N`, the call was inactive.

Consider `N#CCCCl`, for which the result was inactive. On to `CCC(Br)(CC)C(=O)NC(N)=O`, for which the compound was called inactive.
